# Results published in ChEMBL document CHEMBL3988442, “University of Dundee, Small-Polar-MMV Screening Library” (2021).
# About 950 (1.4%) of roughly 69,000 compounds showed an effect of 50% or more. The sample holds strong results, similar compounds and a random draw of the others, so the mix is not that of the screen.
# Tested on: Mycobacterium tuberculosis
# Test: Cornell M. t heat shock assay; also: in the data most compounds retested in dose-response had high values
# Assay type: functional, organism-based
# Parameters: dose or concentration left out as unconfirmed
row,SMILES,Percent Effect [%]
1,Cc1nccc(NCc2cncc3c2CCN(CCN(C)C)C3)n1,3.393
2,O=C(NCc1ccccn1)[C@@H]1COC[C@H]2CN(C3CCOCC3)C[C@H]21.O=C(O)C(F)(F)F.O=C(O)C(F)(F)F,0.9957
3,Cc1cc(C2CCC2)nc(N2CCC3(CCNC(=O)CC3)CC2)n1,9.358
4,CC(C)COC(C)C(=O)NCCNC(=O)C(C)C (stereo not drawn),-3.282
5,CC(C)N(C(=O)Cn1c(-c2ccco2)cc2cccnc21)C(C)C.Cl,22.85
6,CN(C)CCN1CCCC12CCN(C(=O)c1ccncc1)CC2.O=C(O)C(F)(F)F.O=C(O)C(F)(F)F,6.106
7,Cl.Nc1cnn(CC(=O)N2CCCCC2)c1,-8.542
8,CC(C)N1CCN(c2ccc3ccc(C(=O)NC4CCCC4)cn23)CC1.O=C(O)C(F)(F)F,67.57
9,CN(C)S(=O)(=O)c1ccc(-c2nc(C#N)c(NC3CCCCC3)o2)o1,5.856
10,Cl.O=c1c2sccc2nc2n1CCN(Cc1cc(F)ccc1F)CC2,0.6259
11,CN1C(=O)CCC12CCN(c1ccc(C#N)cn1)CC2.O=C(O)C(F)(F)F,8.745
12,COc1ccnc(N2Cc3cnc(C(C)(C)C)nc3C2)n1,14.25
13,COCCN1CC2(CCOCC2)c2cc(NC(=O)C3CC=CC3)ccc21.O=C(O)C(F)(F)F,100.7
14,CCOC(=O)C(C)Nc1cccc(COCc2ccco2)c1 (stereo not drawn),104.6
15,Cc1noc(C)c1CN(C)Cn1c(=O)oc2ccccc21,-12.14
16,COCCCN(Cc1cc(O)nc2ccccc12)C(=O)NC(C)C,-0.9795
17,Cc1cccc(C(=O)N2CCN(c3ccccc3F)CC2)n1,-5.532
18,Cc1cc2nc(C(C)C)cc(NCc3ccncc3)n2n1,10.36
19,O=C(NC[C@]12COC[C@H]1CN(Cc1ccco1)C2)c1ccccc1.O=C(O)C(F)(F)F,-18.08
20,C1CC(CO[C@@H]2CC[C@H]3[C@H]2OCCN3CC2CC2)CCO1.O=C(O)C(F)(F)F,-24.78
21,Cc1c(NCc2cccc(C#N)c2)cccc1S(=O)(=O)NC1CC1,50.22
22,OC1CCN(CCNc2ncc3c(n2)CCN3c2ccccc2)CC1,-5.755

row,SMILES,Percent Effect [%]
1,O=C(O)C(F)(F)F.O=C1[C@H]2CN(CC3CC3)C[C@H]2CN1c1ccsc1,20.81
2,CC(=O)N1CCCC1c1nnn2cc(-c3ccncc3)ccc12.O=C(O)C(F)(F)F (stereo not drawn),8.291
3,Cc1ccc(N2CC[C@H]3C[C@H](C(=O)NCc4ccco4)O[C@@H]3C2)cc1.O=C(O)C(F)(F)F,4.102
4,CCN(CC)c1ncc(CNC2CCc3ncnn3C2)s1 (stereo not drawn),0.07548
5,Cn1cc(CN2C[C@H]3CCC[C@@]3(COc3ccccn3)C2)cn1.O=C(O)C(F)(F)F.O=C(O)C(F)(F)F,-2.585
6,Cc1ccc(C(=O)Nc2cn[nH]c2)cc1F,-0.1311
7,Cc1cnccc1-c1cnn(CCNC(=O)c2cccnc2)c1C1CC1.Cl,-20.8
8,CCOc1ccc2c(c1)CN(Cc1nc3c(cnn3C)c(=O)[nH]1)CC2,-1.196
9,Cn1nnc2c1C(COCc1ccccn1)CN(Cc1ccoc1)C2.O=C(O)C(F)(F)F.O=C(O)C(F)(F)F (stereo not drawn),-16.51
10,CN1CCC/C1=N\S(=O)(=O)c1ccc(NC(=O)c2ccc(Cl)cc2)cc1,-4.489
11,c1ccc2oc(CN3CCCC3c3noc(C4CC4)n3)nc2c1 (stereo not drawn),17.43
12,CC(C)n1cc(N2Cc3nc(N4CCOCC4)ncc3C2=O)cn1,-21.77
13,CC(C)COC(C)C(=O)NCCNS(C)(=O)=O (stereo not drawn),-20.75
14,Cc1ccccc1C1CCN(CCn2cc(-c3nccn3C)nn2)C1 (stereo not drawn),32.84
15,CCN1CCC2(CCN(Cc3ccc(OC)cc3)CC2)C1=O.O=C(O)C(F)(F)F,-24.62
16,CN1CC[C@@H]2OC[C@H](C(=O)N(C)Cc3ccccn3)C[C@@H]2C1.O=C(O)C(F)(F)F.O=C(O)C(F)(F)F,42.17
17,Cc1nc(Nc2ccccn2)cc(C2CCCN2Cc2ncc[nH]2)n1 (stereo not drawn),21.63
18,O=C(O)C(F)(F)F.O=C1COC2(CCN(C(=O)c3ccco3)CC2)CN1Cc1cccnc1,-2.228
19,CC(c1ccc(F)c(F)c1)N(C)CCS(=O)(=O)CCC(N)=O (stereo not drawn),53.46
20,Cc1cc(CN2CCC(CNC(=O)c3nccc4ccccc34)C2)[nH]n1 (stereo not drawn),59.25
21,CCc1cccc2c(CC(=O)N(C)CCN(C)C)c(C)[nH]c12.O=C(O)CC(O)(CC(=O)O)C(=O)O,1.394
